Reference: PubChem BioAssay (EPA / NIEHS)
Results filed as inconclusive are left out. The source holds several records for some structures; these can differ, active in one and inactive in another. The source made the active and inactive calls. Rule for the calls, unless noted: active = hit-call score of the fitted dose curve at least 0.9, where 1 is the maximum; inconclusive = response in the unintended direction; inactive = score below 0.9.

Columns and labels:
[1] = read-out: Transforming Growth Factor (TGFB1), TGFB1 (gene 7040); experiment: LTEA_HepaRG_TGFB1: Life Technologies and Expression Analysis (LTEA) Assay for Transforming Growth Factor (TGFB1) Transporter using HepaRG (AID 2283533; active = hit-call score of the fitted dose curve at least 0.9, where 1 is the maximum; inactive = score below 0.9); conditions: mRNA level, 48 h; actives raise or lower the signal
Procedure, shortened: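 Differentiated human HepaRG cells in serum-free induction medium were exposed in duplicate for 48 h to eight concentrations (top 100 uM, half-log steps, 0.5% DMSO). TGFB1 mRNA was quantified by qRT-PCR, normalized to ACTB, GAPDH, POLR2A, and fitted bidirectionally against DMSO.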

TIMP1, TIMP1 (gene 7076) = experiment: LTEA_HepaRG_TIMP1: Life Technologies and Expression Analysis (LTEA) Assay for TIMP1 using HepaRG (AID 2283534; active = hit-call score of the fitted dose curve at least 0.9, where 1 is the maximum; inactive = score below 0.9;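 note: TaqMan qRT-PCR signal normalized to ACTB GAPDH and POLR2A housekeeping genes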); conditions: mRNA level, 48 h; actives raise or lower the signal
Procedure, shortened: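 Differentiated human HepaRG cells in serum-free induction medium were exposed 48 h to chemicals (8 half-log concentrations, top 100 uM, 0.5% DMSO). TIMP1 mRNA was quantified by TaqMan qRT-PCR, normalized to ACTB/GAPDH/POLR2A; bidirectional fit versus DMSO.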

[2] = read-out: Tumor necrosis factor receptor 1 (TNFRSF1A), TNFRSF1A (gene 7132); experiment: LTEA_HepaRG_TNFRSF1A: Life Technologies and Expression Analysis (LTEA) Assay for Tumor necrosis factor receptor 1 (TNFRSF1A) using HepaRG (AID 2283535; active = hit-call score of the fitted dose curve at least 0.9, where 1 is the maximum; inactive = score below 0.9); conditions: mRNA level, 48 h; actives raise or lower the signal
Procedure, shortened: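 Differentiated human HepaRG cells were exposed in duplicate for 48 h in serum-free induction medium to eight concentrations (top 100 uM, half-log steps, 0.5% DMSO). TNFRSF1A mRNA was quantified by qRT-PCR, normalized to ACTB, GAPDH and POLR2A, then fitted bidirectionally against DMSO.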

[3] = read-out: Thyroid Hormone Responsive (THRSP), THRSP (gene 7069); experiment: LTEA_HepaRG_THRSP: Life Technologies and Expression Analysis (LTEA) Assay for Thyroid Hormone Responsive (THRSP) using HepaRG (AID 2283536; active = hit-call score of the fitted dose curve at least 0.9, where 1 is the maximum; inactive = score below 0.9); conditions: mRNA level, 48 h; actives raise or lower the signal
Procedure, shortened: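 Cell model: human HepaRG, approx. 100,000 cells/well, 0.5% DMSO vehicle. Exposure lasts 48 h; phenobarbital 1 mM serves as induction positive control. Gene expression is measured by qRT-PCR against three endogenous control genes.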

[4] = read-out: Cellular tumor antigen p53 (Homo sapiens) (UniProt P04637); experiment: LTEA_HepaRG_TP53: Life Technologies and Expression Analysis (LTEA) Assay for Tumor Protein P53 (TP53) using HepaRG (AID 2283537; active = hit-call score of the fitted dose curve at least 0.9, where 1 is the maximum; inactive = score below 0.9); conditions: mRNA level, 48 h; actives raise or lower the signal
Procedure, shortened: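 HepaRG, 48 h exposure, top 100 uM, half-log 8-point, 0.5% DMSO vehicle, duplicates. Read: TP53 mRNA by TaqMan qRT-PCR, normalised to ACTB/GAPDH/POLR2A; bidirectional fit vs DMSO.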

[5] = read-out: UDP glucuronosyltransferase (UGT1A1), UGT1A1 (gene 54658); experiment: LTEA_HepaRG_UGT1A1: Life Technologies and Expression Analysis (LTEA) Assay for UDP glucuronosyltransferase (UGT1A1) using HepaRG (AID 2283538; active = hit-call score of the fitted dose curve at least 0.9, where 1 is the maximum; inactive = score below 0.9); conditions: mRNA level, 48 h; actives raise or lower the signal
Procedure, shortened: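 mRNA induction or loss of UGT1A1, by TaqMan qRT-PCR, in duplicate HepaRG wells after 48 h exposure to half-log dilutions topping at 100 uM; DMSO (0.5%) served as baseline.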

[6] = read-out: UDP glucuronosyltransferase (UGT1A6), UGT1A6 (gene 54578); experiment: LTEA_HepaRG_UGT1A6: Life Technologies and Expression Analysis (LTEA) Assay for UDP glucuronosyltransferase (UGT1A6) using HepaRG (AID 2283539; active = hit-call score of the fitted dose curve at least 0.9, where 1 is the maximum; inactive = score below 0.9); conditions: mRNA level, 48 h; actives raise or lower the signal
Procedure, shortened: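 Human HepaRG cells were dosed for 48 h in serum-free induction medium with 0.5% DMSO vehicle, eight-point half-log series from 100 uM, in duplicate. UGT1A6 mRNA was measured by qRT-PCR, normalized to ACTB, GAPDH, POLR2A, and fitted bidirectionally against DMSO.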

[7] = read-out: X-box binding protein 1 (XBP1), XBP1 (gene 7494); experiment: LTEA_HepaRG_XBP1: Life Technologies and Expression Analysis (LTEA) Assay for X-box binding protein 1 (XBP1) using HepaRG (AID 2283540; active = hit-call score of the fitted dose curve at least 0.9, where 1 is the maximum; inactive = score below 0.9); conditions: mRNA level, 48 h; actives raise or lower the signal
Procedure, shortened: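 Differentiated human HepaRG cells in serum-free induction medium were exposed in duplicate for 48 h to eight half-log concentrations up to 100 uM in 0.5% DMSO. XBP1 mRNA was quantified by qRT-PCR, normalised to ACTB, GAPDH and POLR2A, with bidirectional fitting against DMSO.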

[8] = LTEA_HepaRG_LDH_cytotoxicity: Cytotoxicity Assessment in the Life Technologies and Expression Analysis (LTEA) Assay (AID 2283563);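 for AC50: LDH activity released into spent culture medium as a marker of cell death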
Procedure, shortened: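 Differentiated human HepaRG cells, plated 48 h beforehand, were switched to serum-free induction medium and exposed for 48 h to eight half-log concentrations (top 100 uM) in 0.5% DMSO. LDH was measured in spent medium; activity was fitted relative to DMSO vehicle.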

[9] = TOX21_p53_BLA_p2_viability: Viability Assessment in the Tox21 HCT-116 p53 Agonism Beta-lactamase Assay, Phase 2 (AID 2283591);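 note: compound exposure lasted 16 h at 37 °C; actives lower the ATP signal meaning cytotoxicity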
Procedure, shortened: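 HCT-116 p53-bla cells (4000/well) rested 5 h at 37C, then received compounds in DMSO (217-fold dilution) for 16 h at 37C, 5% CO2. After the CCF4 read, CellTiter-Glo was added; ATP luminescence was read after 30 min at room temperature.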

[10] = target: Cellular tumor antigen p53 (Homo sapiens) (UniProt P04637); experiment: TOX21_p53_BLA_p2_ratio: Tox21 HCT-116 p53 Agonism Beta-lactamase Assay, Ratio, Phase 2 (AID 2283592)
Procedure, shortened: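 Ratio endpoint: beta-lactamase cleavage of CCF4-AM, blue (460 nm) over green (530 nm). HCT116 reporter line; 16 h treatment, 37C; substrate 2 h RT.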

[11] = TOX21_p53_BLA_p3_viability: Viability Assessment in the Tox21 HCT-116 p53 Agonism Beta-lactamase Assay, Phase 3 (AID 2283593);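 note: cells exposed to compound for 16 h before reading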
Procedure, shortened: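 HCT-116 cells (4000/well) rested 5 h at 37C, then got DMSO compounds by pin tool (217-fold dilution) for 16 h at 37C, 5% CO2. After the bla read, CellTiter-Glo was added and luminescence read at 30 min, room temperature.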

[12] = target: Cellular tumor antigen p53 (Homo sapiens) (UniProt P04637); experiment: TOX21_p53_BLA_p3_ratio: Tox21 HCT-116 p53 Agonism Beta-lactamase Assay, Ratio, Phase 3 (AID 2283596)
Procedure, shortened: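 Cells were seeded at 4000/well, rested 5 h at 37C, then dosed with DMSO compound solutions (217-fold dilution) for 16 h. CCF4-AM substrate was loaded for 2 h at room temperature, and the 460/530 nm emission ratio was fitted for gain of signal versus DMSO.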

[13] = TOX21_p53_BLA_p4_viability: Viability Assessment in the Tox21 HCT-116 p53 Agonism Beta-lactamase Assay, Phase 4 (AID 2283597);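 note: hits lower the luminescence signal meaning cytotoxicity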
Procedure, shortened: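 Cytotoxicity was inferred from loss of CellTiter-Glo luminescence. HCT116 cells had been dosed with compounds after 5 h plating, incubated 16 h at 37C and 5% CO2, and exposed to the CCF4-AM substrate for 2 h.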

[14] = target: Cellular tumor antigen p53 (Homo sapiens) (UniProt P04637); experiment: TOX21_p53_BLA_p5_ratio: Tox21 HCT-116 p53 Agonism Beta-lactamase Assay, Ratio, Phase 5 (AID 2283599)
Procedure, shortened: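 HCT-116 cells carrying a p53-inducible beta-lactamase reporter were seeded at 4000 cells/well and dosed after 5 h with compound in DMSO (217-fold dilution). After 16 h at 37C, CCF4-AM substrate was added for 2 h, and the 460/530 nm emission ratio was scored as gain-of-signal versus DMSO.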

[15] = target: Cellular tumor antigen p53 (Homo sapiens) (UniProt P04637); experiment: TOX21_p53_BLA_p4_ratio: Tox21 HCT-116 p53 Agonism Beta-lactamase Assay, Ratio, Phase 4 (AID 2283601)
Procedure, shortened: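 HCT116 cells carrying an inducible beta-lactamase reporter were plated at 4000 cells/well, rested 5 h, then exposed to compounds in DMSO (217-fold dilution) for 16 h at 37C. CCF4-AM substrate was loaded 2 h at room temperature; 460/530 nm emission ratio scored gain-of-signal versus DMSO.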

[16] = Tanguay_ZF_120hpf_MORT_legacy: (Legacy) Oregon State University Tanguay Lab 120 Hour Post-fertilization zebrafish Assay for Mortality (AID 2283633)
Procedure, shortened: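 Dechorionated Tropical 5D wild-type zebrafish embryos, one per well from 6 hpf, were statically exposed at 28C in the dark until 120 hpf (0.64% DMSO final). Mortality was scored as present/absent by brightfield microscopy, fitted positively versus DMSO.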

[17] = Tanguay_ZF_120hpf_YSE_legacy: (Legacy) Oregon State University Tanguay Lab 120 Hour Post-fertilization zebrafish Assay for Yolk Sac Edema (AID 2283634);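 for AC50: actives raise the incidence of yolk sac edema above the DMSO baseline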
Procedure, shortened: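 Tropical 5D wild-type embryos, dechorionated with pronase at 4 hpf, were exposed singly from 6 hpf to 120 hpf under static, sealed, dark conditions at 28C with 0.64% DMSO final. Yolk sac edema was scored present/absent by brightfield microscopy.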

[18] = TOX21_p53_BLA_p5_viability: Viability Assessment in the Tox21 HCT-116 p53 Agonism Beta-lactamase Assay, Phase 5 (AID 2283600)
Procedure, shortened: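 Luciferase-coupled ATP quantitation of cells treated for 16 h (37C, 5% CO2) with test chemicals delivered in DMSO via a 217-fold dilution; 4000 cells/well; reagent incubated 30 min at room temperature before luminescence reading.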

[19] = ATG_XTT_Cytotoxicity: Cytotoxicity Assessment in the Attagene TRANS-FACTORIAL HepG2 Assay (AID 2283584)
Procedure, shortened: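 HepG2 human liver cells, transiently transfected with multiple GAL4-UAS reporter units, were dosed and read at 24 h by XTT as cell number. Loss of signal was fitted relative to DMSO negative control baseline.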

Measured: AC50

Cellular tumor antigen p53 (Homo sapiens), sequence (P04637 whole entry, looked up): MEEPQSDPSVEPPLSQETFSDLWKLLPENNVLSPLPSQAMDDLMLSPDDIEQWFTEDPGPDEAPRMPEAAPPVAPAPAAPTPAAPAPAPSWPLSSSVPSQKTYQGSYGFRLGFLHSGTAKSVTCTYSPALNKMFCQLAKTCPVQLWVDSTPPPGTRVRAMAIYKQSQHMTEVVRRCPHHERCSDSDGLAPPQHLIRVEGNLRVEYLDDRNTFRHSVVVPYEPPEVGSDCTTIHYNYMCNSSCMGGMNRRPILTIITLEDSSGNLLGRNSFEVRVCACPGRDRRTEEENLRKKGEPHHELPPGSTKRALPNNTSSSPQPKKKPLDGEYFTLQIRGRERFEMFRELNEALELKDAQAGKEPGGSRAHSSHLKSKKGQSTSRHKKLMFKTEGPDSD

CCC(C)(C)C(=O)OC1=C(c2ccc(Cl)cc2Cl)C(=O)OC12CCCCC2
active: [11] 74.9 µM | [12] 2.5 µM | [14] 28.4 µM
not listed: [18] | [19]
inactive: all other assays above

CC1(c2ccc(Oc3ccccc3)cc2)OC(=O)N(Nc2ccccc2)C1=O (stereo not given)
active: [3] 24.1 µM | [4] 12.9 µM | [6] 50.2 µM | [8] 50.2 µM | [10] 16.9 µM | [13] 19.5 µM | [14] 46.4 µM | [15] 51.2 µM
not listed: [19]
inactive: all other assays above

CCC(C)(NC(=O)c1cc(Cl)c(C)c(Cl)c1)C(=O)CCl (stereo not given)
inactive: TIMP1, TIMP1 (gene 7076) | [4] | [7] | [16]
active: [1] 75.6 µM | [2] 90.6 µM | [3] 95.3 µM | [5] 12.4 µM | [6] 80.3 µM | [8] 77.6 µM | [9] 71.9 µM | [10] 30.2 µM | [11] 76.4 µM | [12] 29.6 µM | [13] 60.3 µM | [14] 72.2 µM | [18] 74.7 µM | [15] 66.8 µM | [17] 26.1 µM

CC1(C)C(C=C(Cl)Cl)C1C(=O)OC(C#N)c1ccc(F)c(Oc2ccccc2)c1 (stereo not given)
active: [5] 10.2 µM
not listed: [12]
inactive: all other assays above

O=C(O)COc1ccc(Cl)cc1Cl
inactive: [1] | TIMP1, TIMP1 (gene 7076) | [2] | [3] | [4] | [5] | [6] | [7] | [8] | [19] | [9] | [10] | [11] | [13] | [14] | [18] | [15] | [16] | [17]
active: [15] 0.000116 µM
